Measured values reported in PubChem BioAssay AID687001 (Broad Institute, 2013).
Potency and affinity values are given separately. Activity calls are given as the source filed them.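 The calls were made as follows: active = signal-lowering compounds whose fitted half-maximal concentration is at or below twice the top tested dose in every run; inconclusive = runs disagree, flat 30 to 70% inhibition, or poor curve fit; inactive = the rest.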

Target: Protein S100-A4 (Homo sapiens) (UniProt P26447)
Test: human S100A4 peptide interaction inhibition curves – biochemical, fluorescence polarization, cherry-picked hits, dose response (AID 687001);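 also: 0% = DMSO neutral control wells and -100% = TFP positive control wells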
Details: FP, S100A4/TAMRA-myosin IIA peptide binding; series mostly up to 11 µM; activity change, negative = inhibition: at the top concentration

Sequence of Protein S100-A4 (Homo sapiens) (P26447 whole entry, looked up): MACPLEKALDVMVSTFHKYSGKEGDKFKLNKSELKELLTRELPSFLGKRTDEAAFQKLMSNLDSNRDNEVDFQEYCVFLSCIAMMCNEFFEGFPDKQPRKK

Activity change, negative = inhibition, inactive:
COc1ccc(-n2ncc3c2CC(C)(C)CC3NC(=O)CCc2c(C)nn(C)c2C)cc1 (stereo not drawn) -0.643%
CC(OC(=O)/C=C/c1cccs1)C(=O)NC1CCCCC1C (stereo not drawn) -1.61%
Cn1c(=O)c2sccc2n2c(CCCC(=O)N3CCN(c4ccccn4)CC3)nnc12 3.24%
CCN(CC(=O)Nc1c(F)cccc1F)C(=O)CNC(=O)c1cccs1 -1.62%
O=C(OCc1cc(=O)n2ccsc2n1)c1ccc(OC(F)F)cc1 -1.21%
CCN(CC)c1ccc(S(=O)(=O)N2CCOCC2)cc1NC(=O)COC(=O)/C=C/c1ccccc1 -2.06%
CCOc1ccc(S(=O)(=O)N2CCCC(C(=O)NCC3CCCO3)C2)cc1Cl (stereo not drawn) -4.41%
COc1ccc2c3c(n(C)c2c1)[C@@H](CO)N(C(=O)Nc1ccc(F)cc1)CC31CCN(C)CC1 2.05%
Cc1ccc(S(=O)(=O)NCc2ccccc2)cc1C(=O)NCC1CCCO1 (stereo not drawn) -6.65%
COCCCN1CC(=O)N2C(c3ccccc3)c3[nH]c4ccccc4c3C[C@H]2C1=O (stereo partly drawn) -3.16%
CC1=CC(C)(C)NC(=S)N1C(C)c1ccccc1 (stereo not drawn) -1.25%
NC(=O)c1cc(S(=O)(=O)Nc2cccc(Cl)c2)cs1 -0.185%
CC1Cc2ccccc2N1NC(=O)c1ccc(Cl)c(S(N)(=O)=O)c1 (stereo not drawn) -3.85%
C[C@H](NC(=O)C[C@@H]1CC[C@H](NC(=O)C2CCOCC2)[C@@H](CO)O1)c1ccccc1 3.41%
O=C(CC1C[C@H](C(=O)N2CCCCC2)[C@@]2(CCc3ccccc3)c3[nH]c4ccccc4c3CCN2C1=O)NCCC1=CCCCC1 (stereo partly drawn) -5.01%
CN(C)Cc1cn(CC[C@H]2CC[C@H](NC(=O)Cc3cccnc3)[C@H](CO)O2)nn1 -0.327%
COc1ccc(C)c2sc(N(CCN(C)C)C(=O)c3ccc4ccccc4c3)nc12 -1.89%
COC(=O)c1ccc(NC(=O)C2CCCN2C(=O)Nc2cccc(C(C)=O)c2)cc1 (stereo not drawn) -0.161%
CO[C@H]1CN(C)C(=O)c2ccc(NC(=O)c3ccccc3F)cc2OC[C@H](C)NC[C@@H]1C -1.06%
CCCNC(=O)N1C[C@H](O)COC[C@@H]2O[C@H](CC(=O)N[C@H]3CCN(Cc4ccccc4)C3)CC[C@H]21 1.92%
CC(C)C#Cc1ccc2c(c1)O[C@@H](CN(C)C(=O)NC(C)C)[C@H](C)CN([C@H](C)CO)S2(=O)=O 0.298%
CCOC(=O)[C@]12CCCC=C1N(Cc1cccc3ccccc13)C(=O)[C@H](CC(=O)NCCCN1CCCC1=O)C2 -4.19%
COC(=O)CCCC1=CC2=C(c3ccccc3)C(=O)C(C)(OC(=O)C3CCCC3)C(=O)C2=CN1Cc1ccc2c(c1)OCO2 (stereo not drawn) 5.52%
O=C(C[C@H]1C[C@H]2c3cc(NC(=O)Cc4ccncc4)ccc3O[C@H]2[C@H](CO)O1)NCc1ccccn1 10.1%
O=C(Nc1ccccc1F)N[C@H]1CC[C@H](CCNC(=O)C2CCCCC2)O[C@H]1CO 0.987%
CCOc1cc(CNCc2ccccc2)ccc1OCc1ccc(Cl)cc1 -1.22%
COc1ccc(CNC(=O)CN2C(=O)c3ccccc3C2=O)cc1 -2.86%
COc1ccccc1CNc1nc(C)c(C(C)=O)s1 -3.39%
CN(C)C(=O)C[C@@H]1C=C[C@H](NC(=O)Nc2cccc(F)c2)[C@@H](CO)O1 -2.87%
O=C(COC(=O)Cc1ccc(F)cc1)Nc1ccc2[nH]c(=O)[nH]c2c1 0.302%
COc1ccccc1N1CC(C(=O)Nc2ccc(C)c(S(=O)(=O)N3CCOCC3)c2)CC1=O (stereo not drawn) 8.29%
O=C(O)c1cccc(C(=O)O)c1S(=O)Cc1ccccc1 (stereo not drawn) -2.41%
CCOc1ccc(/C=N/NC(=O)c2ccccc2C)cc1CN1CC2CC(C1)c1cccc(=O)n1C2 (stereo not drawn) -2.24%
COc1ccc(N(CC(=O)NC2CCCCC2)C(=O)CNC(=O)c2cccs2)cc1OC 1.17%
Cc1ccc(S(=O)(=O)N(C)C[C@H]2OCCCC[C@@H](C)Oc3ccc(NS(=O)(=O)c4c(C)noc4C)cc3C(=O)N([C@@H](C)CO)C[C@H]2C)cc1 33.5%
CCCN(CCC)Cc1cc(=O)oc2cc(C)c(C)cc12 -1.88%
CCCCn1c(N)c(N(CC(C)C)C(=O)COc2cc(C)ccc2Cl)c(=O)[nH]c1=O 0.449%
Cc1cc(C)cc(OCC(=O)OCC(=O)N2CCc3ccccc32)c1 4.97%
